PubChem BioAssay (EPA / NIEHS)
Records with an inconclusive call do not appear. Activity calls are given as the source filed them. The calls were made as follows: active = hit-call score of the fitted dose curve at least 0.9, where 1 is the maximum; inconclusive = response in the unintended direction; inactive = score below 0.9.

Each compound was assayed against human Retinoic Acid Receptor gamma (RARg), RARG (gene 5916) (UniProt P13631) (assay: ATG_RARg_TRANS: Attagene TRANS-FACTORIAL HepG2 Assay for human Retinoic Acid Receptor gamma (RARg) (AID 2283009)).
human Retinoic Acid Receptor gamma (RARg), RARG (gene 5916), sequence (P13631 whole entry, looked up, the tested form may be a part): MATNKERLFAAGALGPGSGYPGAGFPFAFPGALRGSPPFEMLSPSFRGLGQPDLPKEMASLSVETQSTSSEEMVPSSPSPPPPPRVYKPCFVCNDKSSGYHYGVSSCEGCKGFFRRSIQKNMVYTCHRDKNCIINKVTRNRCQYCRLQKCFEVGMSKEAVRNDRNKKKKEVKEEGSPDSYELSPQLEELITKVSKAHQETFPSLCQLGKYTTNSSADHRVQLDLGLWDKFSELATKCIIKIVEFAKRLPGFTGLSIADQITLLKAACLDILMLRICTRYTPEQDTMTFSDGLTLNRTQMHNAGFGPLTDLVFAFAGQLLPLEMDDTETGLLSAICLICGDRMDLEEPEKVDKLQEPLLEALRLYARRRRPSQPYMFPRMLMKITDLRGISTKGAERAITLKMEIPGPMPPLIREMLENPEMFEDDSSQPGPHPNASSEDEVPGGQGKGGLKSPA
How it was run: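 Readout: reporter transcript levels via RT-PCR, 6-FAM primer-extension labelling, HpaI digestion and capillary electrophoresis. Cells: HepG2 carrying transfected RARg-GAL4 chimera plus UAS reporter set. Dosing 24 h; DMSO negative control.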
`O=C1C(Cl)=C(Cl)C(=O)C(Cl)=C1Cl` was tested, and the outcome was “inactive”.
`O=C(NCNC(=O)NC1C(=O)NC(=O)N1CO)NC1C(=O)NC(=O)N1CO` (stereo not given) was tested, and the outcome was “inactive”.
In the case of `CC(C)(O)C#N`, the outcome is reported as “inactive”.
With `CC(C)C#N` the outcome was “inactive”.
With `ClC1=C(Cl)[C@]2(Cl)[C@@H]3[C@@H](Cl)[C@H](Cl)C[C@@H]3[C@@]1(Cl)C2(Cl)Cl` the outcome was “inactive”.
In the case of `O=S(=O)(c1ccccc1)c1ccccc1`, the outcome is reported as “inactive”.

Each compound was assayed against human RAR-related Orphan Receptor beta (RORb), RORB (gene 6096) (UniProt Q92753) (assay: ATG_RORb_TRANS: Attagene TRANS-FACTORIAL HepG2 Assay for human RAR-related Orphan Receptor beta (RORb) (AID 2283010)).
human RAR-related Orphan Receptor beta (RORb), RORB (gene 6096), sequence (Q92753 whole entry, looked up, the tested form may be a part): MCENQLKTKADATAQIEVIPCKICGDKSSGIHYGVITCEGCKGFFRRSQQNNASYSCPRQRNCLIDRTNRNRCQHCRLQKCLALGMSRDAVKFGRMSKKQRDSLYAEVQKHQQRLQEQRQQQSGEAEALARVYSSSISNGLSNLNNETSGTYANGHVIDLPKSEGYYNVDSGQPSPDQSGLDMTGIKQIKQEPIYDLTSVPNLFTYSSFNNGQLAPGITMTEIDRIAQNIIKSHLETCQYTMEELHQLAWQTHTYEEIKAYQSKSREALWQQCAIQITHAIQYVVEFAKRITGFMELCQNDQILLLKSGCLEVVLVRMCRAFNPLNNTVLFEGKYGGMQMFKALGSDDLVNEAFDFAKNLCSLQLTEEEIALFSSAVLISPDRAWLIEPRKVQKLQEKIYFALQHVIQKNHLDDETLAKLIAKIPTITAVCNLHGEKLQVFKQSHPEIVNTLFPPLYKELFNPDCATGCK
How it was run: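 HepG2, transient MRTU transfection (GAL4-UAS reporters, exogenous NR-Gal4 chimeras); 24 h compound exposure; total RNA → RT-PCR → 6-FAM primer extension → HpaI digest → CE fluorescence. Positive direction vs DMSO baseline.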
With `CC1CCC(=O)O1` (stereo not given) the outcome was “inactive”.
With `CC(C)c1ccc(O)cc1` the outcome was “inactive”.
In the case of `C[N+](C)(C)CC(=O)[O-]`, the outcome is reported as “inactive”.
In the case of `O=C(NCNC(=O)NC1C(=O)NC(=O)N1CO)NC1C(=O)NC(=O)N1CO` (stereo not given), the outcome is reported as “inactive”.
With `[N-]=[N+]=CC(=O)OC[C@H](N)C(=O)O` the outcome was “inactive”.
For `C=COCCCl`, the outcome was “inactive”.
`CC(Cc1ccc(C(C)(C)C)cc1)CN1C[C@@H](C)O[C@@H](C)C1` (stereo not given in full) was tested, and the outcome was “inactive”.
In the case of `[Cl-].[Cl-].[Cl-].[Yb+3]`, the outcome is reported as “inactive”.
With `CCC[N+](=O)[O-]` the outcome was “inactive”.
In the case of `CC=Cc1ccc2c(c1)OCO2`, the outcome is reported as “inactive”.
For `ClC1=C(Cl)[C@]2(Cl)[C@@H]3[C@@H](Cl)[C@H](Cl)C[C@@H]3[C@@]1(Cl)C2(Cl)Cl`, the outcome was “inactive”.
With `CC1(C)C(=O)NC(=O)NC1=O` the outcome was “inactive”.
`CC(=O)/C=C/c1ccccc1` was tested, and the outcome was “inactive”.
For `CCN(CC)C(=S)S`, the outcome was “inactive”.
In the case of `N#CC(c1ccccc1)c1ccccc1`, the outcome is reported as “inactive”.
In the case of `C[N+](C)=CCl`, the outcome is reported as “inactive”.

The compounds below were run against human RAR-related Orphan Receptor gamma (RORg), RORC (gene 6097) (UniProt P51449) (assay: ATG_RORg_TRANS: Attagene TRANS-FACTORIAL HepG2 Assay for human RAR-related Orphan Receptor gamma (RORg) (AID 2283011)).
human RAR-related Orphan Receptor gamma (RORg), RORC (gene 6097), sequence (P51449 whole entry, looked up, the tested form may be a part): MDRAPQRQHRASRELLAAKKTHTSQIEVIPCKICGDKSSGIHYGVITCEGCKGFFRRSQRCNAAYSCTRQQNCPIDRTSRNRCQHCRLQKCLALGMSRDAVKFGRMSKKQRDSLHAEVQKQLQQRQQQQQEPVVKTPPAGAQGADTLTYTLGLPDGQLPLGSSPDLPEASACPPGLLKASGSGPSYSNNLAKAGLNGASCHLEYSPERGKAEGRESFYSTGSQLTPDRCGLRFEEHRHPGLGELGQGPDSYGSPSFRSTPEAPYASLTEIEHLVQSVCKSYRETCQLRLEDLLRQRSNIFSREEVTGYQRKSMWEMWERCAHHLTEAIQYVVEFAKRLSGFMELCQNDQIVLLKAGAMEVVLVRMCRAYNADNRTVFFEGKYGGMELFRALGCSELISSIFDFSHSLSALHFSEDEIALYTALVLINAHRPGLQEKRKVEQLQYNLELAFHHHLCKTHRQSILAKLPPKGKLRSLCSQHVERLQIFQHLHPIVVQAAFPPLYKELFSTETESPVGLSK
How it was run: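 Readout: reporter transcript induction (RT-PCR, fluorescent primer extension, capillary electrophoresis) after 24 h compound exposure of transiently transfected HepG2 cells carrying a RORg-Gal4 chimera and GAL4-UAS reporters; DMSO served as baseline, with increasing signal fitted.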
In the case of `O=C1C(Cl)=C(Cl)C(=O)C(Cl)=C1Cl`, the outcome is reported as “inactive”.
`N#CCCCCC#N` was tested, and the outcome was “inactive”.
`CC1CCC(=O)O1` (stereo not given) was tested, and the outcome was “inactive”.
`C[N+](C)(C)CC(=O)[O-]` was tested, and the outcome was “inactive”.
For `O=C(NCNC(=O)NC1C(=O)NC(=O)N1CO)NC1C(=O)NC(=O)N1CO` (stereo not given), the outcome was “inactive”.
With `CCC1CCC(=O)O1` (stereo not given) the outcome was “inactive”.
For `C=COCCCl`, the outcome was “inactive”.
With `[Cl-].[Cl-].[Cl-].[Yb+3]` the outcome was “inactive”.
With `CCC[N+](=O)[O-]` the outcome was “inactive”.
In the case of `CC=Cc1ccc2c(c1)OCO2`, the outcome is reported as “inactive”.
`CCC(C)c1cc(C(C)(C)C)cc(-n2nc3ccccc3n2)c1O` (stereo not given) was tested, and the outcome was “inactive”.
`CC1(C)C(=O)NC(=O)NC1=O` was tested, and the outcome was “inactive”.
In the case of `CCN(CC)C(=S)S`, the outcome is reported as “inactive”.

What follows are compounds tested against Retinoic acid receptor RXR-alpha (Homo sapiens) (UniProt P19793) (assay: ATG_RXRa_TRANS: Attagene TRANS-FACTORIAL HepG2 Assay for human Retinoid X Receptor alpha (RXRa) (AID 2283012)).
Retinoic acid receptor RXR-alpha (Homo sapiens), sequence (P19793 whole entry, looked up, the tested form may be a part): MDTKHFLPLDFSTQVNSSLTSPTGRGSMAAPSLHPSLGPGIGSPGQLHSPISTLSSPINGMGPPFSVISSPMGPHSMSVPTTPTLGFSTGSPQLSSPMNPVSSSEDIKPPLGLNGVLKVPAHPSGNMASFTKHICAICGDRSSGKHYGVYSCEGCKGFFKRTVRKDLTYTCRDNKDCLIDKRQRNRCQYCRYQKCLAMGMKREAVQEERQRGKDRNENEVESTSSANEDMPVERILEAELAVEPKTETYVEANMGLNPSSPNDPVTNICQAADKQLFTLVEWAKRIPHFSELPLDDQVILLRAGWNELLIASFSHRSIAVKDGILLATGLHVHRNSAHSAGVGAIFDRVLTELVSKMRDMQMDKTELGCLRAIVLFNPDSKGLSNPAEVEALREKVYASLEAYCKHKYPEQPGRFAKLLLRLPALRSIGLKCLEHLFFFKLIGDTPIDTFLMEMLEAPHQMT
How it was run: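 Read-out: fluorescent reporter-transcript fragments quantified by capillary electrophoresis after RT-PCR. Transiently transfected HepG2 cells carrying GAL4-UAS reporters and NR-GAL4 chimeras were exposed to chemical for 24 h; activity scored as increase over DMSO.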
With `O=C1C(Cl)=C(Cl)C(=O)C(Cl)=C1Cl` the outcome was “inactive”.
With `N#CCCCCC#N` the outcome was “inactive”.
With `COc1cc(OC)c(OC)cc1C=O` the outcome was “inactive”.
`CC(C)c1ccc(O)cc1` was tested, and the outcome was “inactive”.
For `C[N+](C)(C)CC(=O)[O-]`, the outcome was “inactive”.
For `CC(C)(c1cc(Cl)c(O)c(Cl)c1)c1cc(Cl)c(O)c(Cl)c1`, the outcome was “inactive”.
In the case of `O=C(NCNC(=O)NC1C(=O)NC(=O)N1CO)NC1C(=O)NC(=O)N1CO` (stereo not given), the outcome is reported as “inactive”.
In the case of `COCC(=O)N(c1c(C)cccc1C)N1CCOC1=O`, the outcome is reported as “inactive”.
`C=COCCCl` was tested, and the outcome was “inactive”.
With `C=CCN(CC=C)C(=O)C(Cl)Cl` the outcome was “inactive”.
In the case of `CC(Cc1ccc(C(C)(C)C)cc1)CN1C[C@@H](C)O[C@@H](C)C1` (stereo not given in full), the outcome is reported as “inactive”.
With `[Cl-].[Cl-].[Cl-].[Yb+3]` the outcome was “inactive”.
In the case of `CCOC(=O)N(C)N=O`, the outcome is reported as “inactive”.
In the case of `O=CNC(N1CCN(C(NC=O)C(Cl)(Cl)Cl)CC1)C(Cl)(Cl)Cl` (stereo not given), the outcome is reported as “inactive”.
With `CC(C)C#N` the outcome was “inactive”.
In the case of `c1ccc(Nc2ccc3ccccc3c2)cc1`, the outcome is reported as “inactive”.
For `CC=Cc1ccc2c(c1)OCO2`, the outcome was “inactive”.
For `Cc1ccc(OP(=O)(Oc2ccc(C)cc2)Oc2ccc(C)cc2)cc1` (tested in a mixture with another compound), the outcome was “inactive”.
With `O=S(=O)(c1ccccc1)c1ccccc1` the outcome was “inactive”.
In the case of `CC1(C)C(=O)NC(=O)NC1=O`, the outcome is reported as “inactive”.
With `CC(=O)/C=C/c1ccccc1` the outcome was “inactive”.
With `CCN(CC)C(=S)S` the outcome was “inactive”.
For `N#Cc1cccc(C#N)c1`, the outcome was “inactive”.
In the case of `O=C1Nc2ccc(Cl)cc2C(c2ccccc2)=NC1O` (stereo not given), the outcome is reported as “inactive”.
With `N#CC(c1ccccc1)c1ccccc1` the outcome was “inactive”.
For `C[N+](C)=CCl`, the outcome was “inactive”.

The compounds below were run against human Retinoid X Receptor beta (RXRb), RXRB (gene 6257) (UniProt P28702) (assay: ATG_RXRb_TRANS: Attagene TRANS-FACTORIAL HepG2 Assay for human Retinoid X Receptor beta (RXRb) (AID 2283013)).
human Retinoid X Receptor beta (RXRb), RXRB (gene 6257), sequence (P28702 whole entry, looked up, the tested form may be a part): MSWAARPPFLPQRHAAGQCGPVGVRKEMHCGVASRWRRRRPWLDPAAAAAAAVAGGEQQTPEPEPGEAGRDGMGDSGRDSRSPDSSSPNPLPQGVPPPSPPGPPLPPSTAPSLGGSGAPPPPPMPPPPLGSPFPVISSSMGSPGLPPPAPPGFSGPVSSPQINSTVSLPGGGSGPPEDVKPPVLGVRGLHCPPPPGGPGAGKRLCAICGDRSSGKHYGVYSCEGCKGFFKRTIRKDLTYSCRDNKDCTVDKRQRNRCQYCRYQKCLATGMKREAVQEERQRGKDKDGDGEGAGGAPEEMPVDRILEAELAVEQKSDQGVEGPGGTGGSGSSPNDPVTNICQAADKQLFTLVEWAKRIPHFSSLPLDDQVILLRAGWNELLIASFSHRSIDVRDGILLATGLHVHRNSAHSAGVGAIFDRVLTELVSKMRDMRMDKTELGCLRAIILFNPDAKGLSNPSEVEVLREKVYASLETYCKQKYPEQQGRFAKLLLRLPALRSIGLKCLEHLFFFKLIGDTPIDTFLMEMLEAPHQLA
How it was run: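 Read-out: reporter mRNA induction via RT-PCR plus capillary electrophoresis fluorescence, analysed as signal increase relative to DMSO. Cells were human HepG2, transiently transfected with GAL4-UAS reporter constructs and chimeric receptor-Gal4 fusions, dosed for 24 h.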
For `O=C1C(Cl)=C(Cl)C(=O)C(Cl)=C1Cl`, the outcome was “inactive”.
`COc1cc(OC)c(OC)cc1C=O` was tested, and the outcome was “inactive”.
For `CC(C)c1ccc(O)cc1`, the AC50 was 74.9 µM (active).
`C[N+](C)(C)CC(=O)[O-]` was tested, and the outcome was “inactive”.
In the case of `CC(C)(c1cc(Cl)c(O)c(Cl)c1)c1cc(Cl)c(O)c(Cl)c1`, the AC50 is reported as 9.09 µM (active).
With `O=C(NCNC(=O)NC1C(=O)NC(=O)N1CO)NC1C(=O)NC(=O)N1CO` (stereo not given) the AC50 was 39.8 µM (active).
For `CC(C)CCCCCCCOP(=O)(Oc1ccccc1)Oc1ccccc1`, the outcome was “inactive”.
For `CCC1CCC(=O)O1` (stereo not given), the outcome was “inactive”.
In the case of `C=COCCCl`, the outcome is reported as “inactive”.
For `CC[N+](=O)[O-]`, the outcome was “inactive”.
`CC(Cc1ccc(C(C)(C)C)cc1)CN1C[C@@H](C)O[C@@H](C)C1` (stereo not given in full) was tested, and the outcome was “inactive”.
With `CC(C)(O)C#N` the AC50 was 78.5 µM (active).
With `S=c1[nH]c2ccccc2[nH]1` the outcome was “inactive”.
With `CCCCCc1cc(O)cc(O)c1` the outcome was “inactive”.
With `CSc1nc(N=[N+]=[N-])nc(NC(C)C)n1` the outcome was “inactive”.
With `CC=Cc1ccc2c(c1)OCO2` the outcome was “inactive”.
For `ClC1=C(Cl)[C@]2(Cl)[C@@H]3[C@@H](Cl)[C@H](Cl)C[C@@H]3[C@@]1(Cl)C2(Cl)Cl`, the outcome was “inactive”.
With `CCC(C)c1cc(C(C)(C)C)cc(-n2nc3ccccc3n2)c1O` (stereo not given) the AC50 was 8.72 µM (active).
In the case of `CC1(C)C(=O)NC(=O)NC1=O`, the outcome is reported as “inactive”.
With `CC(=O)/C=C/c1ccccc1` the outcome was “inactive”.
With `c1ccc(P(c2ccccc2)c2ccccc2)cc1` the AC50 was 38.6 µM (active).
For `CCN(CC)C(=S)S`, the outcome was “inactive”.
For `O=C1Nc2ccc(Cl)cc2C(c2ccccc2)=NC1O` (stereo not given), the outcome was “inactive”.
With `N#CC(c1ccccc1)c1ccccc1` the AC50 was 49.1 µM (active).
